Assay results reported in the supplement of paper PMC10849652.
Targets with a hit are over-represented here; the source holds about 7,900 in all. About 0.6% of all pairs of compound and target were hits.

Legend:
Experiment in all cases: log2 fold change, soluble protein after heating vs DMSO (PISA); higher = thermal stabilisation; K562 cells, 10 uM, 30 min; active = over 0.2 and 3.5 SD of the protein, either way, in both replicates (recomputed)
[1] = compound: NCC(=O)Nc1ccc(-n2nc(C(F)(F)F)cc2-c2ccc3c(ccc4ccccc43)c2)cc1
Summary of the method: (§1)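 Aliquots of K562 cells (2×10^6 cells/mL) treated with 10 μM compound for 30 min were heated for 3 min over 48°C-58°C. After pooling and extraction in PBS with 0.5% NP-40 at 4°C, soluble protein from a 21,000xg, 90 min spin was quantified by TMTpro 16plex LC-MS/MS with channel sums equalised. Thermal stability is expressed against control samples, from duplicates, as a log2 fold change.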

[2] = compound: NC(=O)Nc1cc(-c2cccc(F)c2)sc1C(=O)N[C@H]1CCCNC1
Summary of the method: as §1

[3] = compound: NC1(c2ccc(-c3nc4ccn5c(=O)[nH]nc5c4cc3-c3ccccc3)cc2)CCC1
Summary of the method: as §1

entinostat = compound: Nc1ccccc1NC(=O)c1ccc(CNC(=O)OCc2cccnc2)cc1 [entinostat]
Summary of the method: as §1

vorinostat = compound: O=C(CCCCCCC(=O)Nc1ccccc1)NO [vorinostat]
Summary of the method: as §1

silmitasertib = compound: O=C(O)c1ccc2c(c1)nc(Nc1cccc(Cl)c1)c1ccncc12 [silmitasertib]
Summary of the method: as §1

[4] = compound: O=C1NC(=O)C(c2cnc3ccccn23)=C1c1cn2c3c(cc(F)cc13)CN(C(=O)N1CCCCC1)CC2
Summary of the method: as §1

[5] = compound: NC(=O)c1cnc(N[C@@H]2CCCC[C@@H]2N)nc1Nc1cccc(-n2nccn2)c1
Summary of the method: as §1

citarinostat = compound: O=C(CCCCCCNC(=O)c1cnc(N(c2ccccc2)c2ccccc2Cl)nc1)NO [citarinostat]
Summary of the method: as §1

[6] = compound: c1cc(OCCN2CCCCC2)cc(-c2n[nH]c3ccc(-c4nnc[nH]4)cc23)c1
Summary of the method: as §1

Measured: log2 fold change

IGF2 isoform 3 (UniProt P01344)
Chain of UniProt P01344 (P01344 whole entry, looked up): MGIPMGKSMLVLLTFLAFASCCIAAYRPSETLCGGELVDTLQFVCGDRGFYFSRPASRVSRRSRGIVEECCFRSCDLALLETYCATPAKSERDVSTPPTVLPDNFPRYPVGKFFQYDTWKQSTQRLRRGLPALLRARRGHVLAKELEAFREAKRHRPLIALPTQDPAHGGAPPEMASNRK
inactive: [1] -0.004

FAT1 (UniProt Q14517)
inactive: [2] -0.018 | [3] 0 | [1] -0.075 | entinostat 0.015 | vorinostat -0.04 | silmitasertib 0.176 | [4] -0.051

GREB1 (UniProt Q4ZG55)
inactive: [2] 0.029 | [5] -0.103 | [1] -0.002 | entinostat 0.012 | [4] 0.036

HNRNPUL1 (UniProt M0R247)
inactive: [2] -0.056 | [5] -0.629 | entinostat -0.352 | citarinostat -0.227 | [6] -0.014

IDH3A isoform 2 (UniProt P50213)
inactive: [5] -0.06

FAT2 (UniProt Q9NYQ8)
inactive: [3] -0.334 | [1] -0.134 | vorinostat 0.068 | citarinostat -0.045 | silmitasertib -0.063 | [4] -0.06 | [6] -0.06

GOLGA6B (UniProt A6NDN3)
inactive: [2] 0.048 | [3] -0.054 | [1] 0.001 | entinostat 0.007 | vorinostat 0.114 | silmitasertib 0.022 | [4] 0.051

GOLGA8R (UniProt I6L899)
Chain of UniProt I6L899 (I6L899 whole entry, looked up): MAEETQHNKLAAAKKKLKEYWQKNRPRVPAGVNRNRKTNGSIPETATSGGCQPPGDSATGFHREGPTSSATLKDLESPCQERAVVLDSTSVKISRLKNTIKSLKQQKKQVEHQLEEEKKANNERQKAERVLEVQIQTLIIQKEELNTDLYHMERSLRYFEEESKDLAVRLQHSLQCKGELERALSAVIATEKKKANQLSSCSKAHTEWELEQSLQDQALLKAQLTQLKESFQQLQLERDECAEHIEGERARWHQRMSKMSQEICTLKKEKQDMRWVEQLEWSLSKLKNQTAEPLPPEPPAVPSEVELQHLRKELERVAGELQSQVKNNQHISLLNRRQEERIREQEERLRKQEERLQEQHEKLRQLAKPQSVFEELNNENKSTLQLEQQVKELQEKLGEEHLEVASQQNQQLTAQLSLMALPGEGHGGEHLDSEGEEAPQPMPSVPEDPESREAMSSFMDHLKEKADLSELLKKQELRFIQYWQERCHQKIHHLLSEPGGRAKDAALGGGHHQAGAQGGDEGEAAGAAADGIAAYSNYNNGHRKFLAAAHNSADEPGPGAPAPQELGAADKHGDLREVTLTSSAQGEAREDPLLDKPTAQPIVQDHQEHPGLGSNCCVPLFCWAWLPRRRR
inactive: [5] -0.1 | [1] 0.02 | vorinostat 0.073 | citarinostat 0.09 | [6] 0.006

GINS2 (UniProt Q9Y248)
Chain of UniProt Q9Y248 (Q9Y248 whole entry, looked up): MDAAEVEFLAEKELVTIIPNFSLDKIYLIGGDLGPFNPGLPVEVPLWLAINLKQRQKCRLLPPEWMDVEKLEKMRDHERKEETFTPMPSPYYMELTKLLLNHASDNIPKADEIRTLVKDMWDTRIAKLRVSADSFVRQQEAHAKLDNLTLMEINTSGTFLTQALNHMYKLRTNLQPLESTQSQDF
inactive: [2] -0.086 | [3] -0.024 | [1] 0.022 | vorinostat -0.01 | citarinostat 0.028 | silmitasertib -0.031 | [4] -0.163 | [6] -0.026
active: entinostat 0.533

HDAC2 (UniProt Q92769)
Chain of UniProt Q92769 (Q92769 whole entry, looked up): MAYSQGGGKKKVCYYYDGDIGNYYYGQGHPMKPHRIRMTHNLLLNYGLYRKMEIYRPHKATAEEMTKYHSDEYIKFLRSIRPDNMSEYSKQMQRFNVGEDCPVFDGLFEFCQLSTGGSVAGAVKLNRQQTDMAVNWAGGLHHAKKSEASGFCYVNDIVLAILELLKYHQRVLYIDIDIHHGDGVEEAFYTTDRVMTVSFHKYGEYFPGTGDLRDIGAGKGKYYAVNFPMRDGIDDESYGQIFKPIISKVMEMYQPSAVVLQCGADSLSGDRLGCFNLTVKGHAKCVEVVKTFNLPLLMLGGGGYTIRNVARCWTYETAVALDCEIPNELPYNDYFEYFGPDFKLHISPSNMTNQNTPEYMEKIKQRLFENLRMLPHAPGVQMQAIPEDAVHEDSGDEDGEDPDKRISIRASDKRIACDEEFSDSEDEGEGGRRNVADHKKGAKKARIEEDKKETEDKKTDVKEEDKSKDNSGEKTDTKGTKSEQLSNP
inactive: [2] -0.01 | [5] -0.037 | [3] -0.013 | [1] -0.039 | silmitasertib 0.04 | [4] -0.021 | [6] -0.041
active: citarinostat 1.04

HDAC10 (UniProt Q969S8)
inactive: [5] 0.061 | [3] -0.076 | [1] -0.033 | vorinostat 0.208 | citarinostat 0.062 | silmitasertib -0.271 | [6] -0.09

HNRNPK isoform 3 (UniProt P61978)
inactive: [2] -0.06 | [3] 0.052 | [1] -0.182 | entinostat 0.023 | vorinostat 0.035 | citarinostat -0.009 | silmitasertib 0.028 | [4] 0.159 | [6] -0.102

IFITM3 (UniProt Q01628)
Chain of UniProt Q01628 (Q01628 whole entry, looked up): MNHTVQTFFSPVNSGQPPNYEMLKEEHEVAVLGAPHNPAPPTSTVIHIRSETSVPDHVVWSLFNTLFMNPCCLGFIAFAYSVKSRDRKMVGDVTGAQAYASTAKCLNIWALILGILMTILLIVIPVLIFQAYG
inactive: [2] -0.074 | [5] 0.1 | [3] -0.089 | [1] 0.14 | entinostat 0.008 | citarinostat 0.232 | silmitasertib -0.111 | [4] 0.072 | [6] -0.164

HSPA2 (UniProt P54652)
Chain of UniProt P54652 (P54652 whole entry, looked up): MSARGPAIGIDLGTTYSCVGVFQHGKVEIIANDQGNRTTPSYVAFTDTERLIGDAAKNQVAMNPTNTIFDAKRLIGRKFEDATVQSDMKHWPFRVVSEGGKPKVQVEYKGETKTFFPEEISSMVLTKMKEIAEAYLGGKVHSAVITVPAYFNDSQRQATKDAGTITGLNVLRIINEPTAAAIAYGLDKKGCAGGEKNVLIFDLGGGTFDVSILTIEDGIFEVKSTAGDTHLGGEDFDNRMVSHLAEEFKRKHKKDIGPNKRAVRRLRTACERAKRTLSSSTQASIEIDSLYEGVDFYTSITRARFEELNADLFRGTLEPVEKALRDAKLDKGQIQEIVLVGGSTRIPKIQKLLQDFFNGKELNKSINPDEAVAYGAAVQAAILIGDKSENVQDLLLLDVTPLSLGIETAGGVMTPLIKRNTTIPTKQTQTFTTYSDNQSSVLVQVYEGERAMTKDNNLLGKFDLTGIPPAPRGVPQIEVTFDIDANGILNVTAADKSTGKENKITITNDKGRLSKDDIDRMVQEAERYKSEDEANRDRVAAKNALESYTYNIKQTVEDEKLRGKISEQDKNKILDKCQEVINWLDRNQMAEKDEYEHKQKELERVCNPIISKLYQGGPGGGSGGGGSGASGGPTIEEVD
inactive: [2] -0.015 | [5] 0.076 | [3] -0.071 | entinostat -0.039 | silmitasertib 0.006

GSTT1 (UniProt P30711)
Chain of UniProt P30711 (P30711 whole entry, looked up): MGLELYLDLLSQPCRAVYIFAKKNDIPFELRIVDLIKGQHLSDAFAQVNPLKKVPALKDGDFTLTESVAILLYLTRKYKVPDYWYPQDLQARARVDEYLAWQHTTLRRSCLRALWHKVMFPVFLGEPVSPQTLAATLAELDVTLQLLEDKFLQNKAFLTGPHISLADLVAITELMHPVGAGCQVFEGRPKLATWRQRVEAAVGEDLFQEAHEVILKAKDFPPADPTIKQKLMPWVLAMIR
inactive: [5] 0.012 | [3] 0.03 | [1] 0.08 | vorinostat -0.022 | citarinostat -0.018 | silmitasertib -0.074 | [4] 0.019 | [6] -0.012

HBZ, A0A494C057
inactive: [3] -0.022 | citarinostat -0.197 | silmitasertib 0.005 | [6] 0.876

H3-3A (UniProt P84243)
inactive: [2] 0.072 | [3] -0.095 | [1] -0.096 | entinostat 0.104 | citarinostat 0.157 | silmitasertib -0.046 | [6] 0.028

GPS2 (UniProt Q13227)
Chain of UniProt Q13227 (Q13227 whole entry, looked up): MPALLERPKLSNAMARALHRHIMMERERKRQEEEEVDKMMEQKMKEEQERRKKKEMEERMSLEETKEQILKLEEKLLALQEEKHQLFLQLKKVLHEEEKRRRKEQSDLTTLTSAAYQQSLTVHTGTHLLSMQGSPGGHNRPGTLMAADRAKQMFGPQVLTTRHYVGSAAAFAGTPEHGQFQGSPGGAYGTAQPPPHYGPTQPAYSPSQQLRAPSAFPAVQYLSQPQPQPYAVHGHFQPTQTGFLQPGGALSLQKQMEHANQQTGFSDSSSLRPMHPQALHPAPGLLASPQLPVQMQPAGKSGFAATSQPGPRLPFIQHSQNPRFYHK
inactive: [2] 0.041 | [3] 0.079 | [1] -0.106 | entinostat -0.015 | citarinostat -0.023 | silmitasertib 0.031 | [4] -0.005 | [6] -0.092

FASTKD1 (UniProt Q53R41)
Chain of UniProt Q53R41 (Q53R41 whole entry, looked up): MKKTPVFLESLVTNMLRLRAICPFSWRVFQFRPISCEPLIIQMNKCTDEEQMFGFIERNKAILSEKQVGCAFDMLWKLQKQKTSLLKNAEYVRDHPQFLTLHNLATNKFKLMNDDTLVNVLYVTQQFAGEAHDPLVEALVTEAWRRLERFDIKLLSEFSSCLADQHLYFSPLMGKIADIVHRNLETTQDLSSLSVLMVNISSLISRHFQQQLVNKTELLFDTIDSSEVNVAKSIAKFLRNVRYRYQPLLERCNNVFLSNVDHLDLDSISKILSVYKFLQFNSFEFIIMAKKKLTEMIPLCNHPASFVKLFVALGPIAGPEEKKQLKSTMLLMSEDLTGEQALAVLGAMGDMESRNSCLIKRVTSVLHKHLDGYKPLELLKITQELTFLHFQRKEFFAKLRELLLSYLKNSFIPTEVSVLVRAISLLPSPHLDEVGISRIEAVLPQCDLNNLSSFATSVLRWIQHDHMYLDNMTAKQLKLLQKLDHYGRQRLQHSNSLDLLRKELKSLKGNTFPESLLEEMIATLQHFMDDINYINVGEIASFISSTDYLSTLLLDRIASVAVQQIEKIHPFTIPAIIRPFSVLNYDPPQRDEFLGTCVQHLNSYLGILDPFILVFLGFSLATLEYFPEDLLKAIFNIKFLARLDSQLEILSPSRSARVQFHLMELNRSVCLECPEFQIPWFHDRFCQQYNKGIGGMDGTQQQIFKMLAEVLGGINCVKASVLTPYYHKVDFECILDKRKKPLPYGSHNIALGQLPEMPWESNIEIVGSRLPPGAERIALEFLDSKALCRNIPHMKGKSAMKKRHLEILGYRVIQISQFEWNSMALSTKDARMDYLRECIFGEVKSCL
inactive: [2] 0.046 | [5] -0.014 | [1] 0.033 | entinostat -0.019 | vorinostat 0.018 | citarinostat -0.055 | [4] -0.12 | [6] 0.046

FGG (UniProt P02679)
inactive: vorinostat -0.001

GSE1 (UniProt Q14687)
inactive: [1] -0.044

FBXO9 (UniProt Q9UK97)
inactive: [3] -0.079 | [1] -0.112 | vorinostat 0.109 | citarinostat 0.157 | silmitasertib 0.132 | [6] 0.054

GGA2 (UniProt Q9UJY4)
Chain of UniProt Q9UJY4 (Q9UJY4 whole entry, looked up): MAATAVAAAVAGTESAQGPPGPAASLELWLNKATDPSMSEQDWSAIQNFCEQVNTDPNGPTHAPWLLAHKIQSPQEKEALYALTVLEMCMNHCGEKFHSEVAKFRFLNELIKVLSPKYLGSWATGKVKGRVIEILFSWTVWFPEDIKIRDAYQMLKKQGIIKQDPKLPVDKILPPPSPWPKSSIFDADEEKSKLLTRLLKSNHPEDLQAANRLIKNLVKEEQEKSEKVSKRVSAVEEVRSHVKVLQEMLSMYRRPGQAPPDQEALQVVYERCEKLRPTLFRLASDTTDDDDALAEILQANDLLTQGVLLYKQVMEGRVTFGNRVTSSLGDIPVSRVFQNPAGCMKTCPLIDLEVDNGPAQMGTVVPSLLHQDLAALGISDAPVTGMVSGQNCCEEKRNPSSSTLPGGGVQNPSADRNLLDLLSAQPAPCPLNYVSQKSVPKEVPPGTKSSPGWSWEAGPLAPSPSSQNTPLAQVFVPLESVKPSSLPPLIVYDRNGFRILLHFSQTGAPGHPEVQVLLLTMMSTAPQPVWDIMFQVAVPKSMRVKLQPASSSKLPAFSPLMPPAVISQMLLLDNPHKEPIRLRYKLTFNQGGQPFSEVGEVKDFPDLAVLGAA
inactive: [2] 0.02 | [5] -0.02 | [3] -0.208 | [1] 0.01 | entinostat 0.032 | citarinostat 0.042 | silmitasertib 0.033 | [4] 0.152 | [6] -0.034

HEATR3 (UniProt Q7Z4Q2)
Chain of UniProt Q7Z4Q2 (Q7Z4Q2 whole entry, looked up): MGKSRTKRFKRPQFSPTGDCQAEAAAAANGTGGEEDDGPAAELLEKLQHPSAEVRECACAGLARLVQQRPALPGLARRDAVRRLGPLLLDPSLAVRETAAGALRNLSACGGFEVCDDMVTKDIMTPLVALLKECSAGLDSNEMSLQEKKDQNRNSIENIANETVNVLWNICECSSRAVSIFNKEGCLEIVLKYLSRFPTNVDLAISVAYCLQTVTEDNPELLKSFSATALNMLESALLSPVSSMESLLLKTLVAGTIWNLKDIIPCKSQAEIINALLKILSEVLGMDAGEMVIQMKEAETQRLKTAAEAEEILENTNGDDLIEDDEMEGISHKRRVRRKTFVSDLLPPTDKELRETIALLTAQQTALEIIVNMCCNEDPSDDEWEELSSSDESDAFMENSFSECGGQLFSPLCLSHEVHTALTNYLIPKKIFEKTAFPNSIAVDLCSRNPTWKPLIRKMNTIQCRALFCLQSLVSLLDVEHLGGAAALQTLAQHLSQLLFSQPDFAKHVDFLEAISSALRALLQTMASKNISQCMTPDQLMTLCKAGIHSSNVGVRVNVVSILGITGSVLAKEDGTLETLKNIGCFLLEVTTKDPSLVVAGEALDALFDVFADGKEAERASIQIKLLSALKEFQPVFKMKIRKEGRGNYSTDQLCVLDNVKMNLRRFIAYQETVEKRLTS
inactive: [2] 0 | [3] -0.248 | [1] -0.103 | entinostat 0.052 | vorinostat -0.017 | citarinostat 0.075 | silmitasertib 0.02 | [4] -0.051 | [6] 0.047

HDAC7 isoform 5 (UniProt Q8WUI4)
inactive: [2] 0.009 | [5] 0.123 | [3] 0.188 | [1] -0.036 | vorinostat 0.027 | citarinostat 0.032 | silmitasertib 0.021 | [4] 0.032 | [6] -0.163

GBA2 (UniProt Q9HCG7)
inactive: [2] -0.008 | [5] -0.006 | [3] -0.108 | [1] -0.129 | entinostat -0.023 | citarinostat -0.332 | silmitasertib 0.124 | [4] -0.027 | [6] -0.211

GBE1 (UniProt Q04446)
inactive: [5] -0.11 | [3] -0.214 | [1] -0.07 | citarinostat 0.09 | silmitasertib 0.031 | [4] -0.049 | [6] -0.057
